Values joined by “and” are separate entries in the source; they are usually repeats but may differ in a detail not shown here. Equal values may be shown once. Screen size: about 5,500 compounds; about 2,000 (36%) were called active. Not shown: some 18% with an inconclusive outcome. Cut-off read from the data, not from the text of the source: active = normalized growth mostly below about 0.91 (no sharp cut-off); inconclusive = no clear call, values can overlap the other calls; inactive = mostly above about 0.92. Some of the results follow. More than one record can exist for a structure, and the calls need not agree.
Experiment: chemical genetic growth profiling, strain panel (AID 1159580);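 note: tested at 20 µM; growth read once vehicle control cultures reached saturation at 30 °C; 1 = growth at the plate median or of vehicle wells; lower values mean less growth of the strain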
Conditions: growth OD

Measured: normalized growth

C/C=C/CC(C)C(O)C1C(=O)NC(CC)C(=O)N(C)CC(=O)N(C)C(CC(C)C)C(=O)NC(C(C)C)C(=O)N(C)C(CC(C)C)C(=O)NC(C)C(=O)NC(C)C(=O)N(C)C(CC(C)C)C(=O)N(C)C(CC(C)C)C(=O)N(C)C(C(C)C)C(=O)N1C (stereo unspecified)
active: S. cerevisiae deletion strains, locus YKR001C, strain vps1, stronger effect = lower value 0.619 | S. cerevisiae deletion strains, locus YLR039C, strain RIC1, stronger effect = lower value 0.621 | S. cerevisiae deletion strains, locus YLR262C, strain YPT6 (second series), stronger effect = lower value 0.573 | S. cerevisiae deletion strains, locus YLR262C, strain YPT6, stronger effect = lower value 0.509 | S. cerevisiae deletion strains, locus YLR342W, strain FKS1 (second series), stronger effect = lower value 0.173 | S. cerevisiae deletion strains, locus YLR342W, strain FKS1, stronger effect = lower value 0.247 | S. cerevisiae deletion strains, locus YMR231W, strain pep5, stronger effect = lower value 0.404
0.292 (active) and 1.01 (inactive): S. cerevisiae deletion strains, locus YMR307W, strain GAS1, stronger effect = lower value
inactive: S. cerevisiae deletion strains, locus YJR075W, strain HOC1, stronger effect = lower value 0.978 | S. cerevisiae deletion strains, locus YKL009W, strain mrt4, stronger effect = lower value 1.01 | S. cerevisiae deletion strains, locus YKL068W, stronger effect = lower value 1 | S. cerevisiae deletion strains, locus YKL085W, strain MDH1 (second series), stronger effect = lower value 0.984 | S. cerevisiae deletion strains, locus YKL085W, strain MDH1, stronger effect = lower value 0.984 | S. cerevisiae deletion strains, locus YKL160W, strain elf1, stronger effect = lower value 1.04 | S. cerevisiae deletion strains, locus YKL190W, strain CNB1, stronger effect = lower value 0.999 | S. cerevisiae deletion strains, locus YKR026C, strain gcn3, stronger effect = lower value 1.01 | S. cerevisiae deletion strains, locus YKR091W, strain srl3, stronger effect = lower value 1.02 | S. cerevisiae deletion strains, locus YLL001W, strain dnm1, stronger effect = lower value 1.02 | S. cerevisiae deletion strains, locus YLL026W, stronger effect = lower value 1.01 | S. cerevisiae deletion strains, locus YLL041C, strain sdh2, stronger effect = lower value 1.02 | S. cerevisiae deletion strains, locus YLR027C, strain aat2, stronger effect = lower value 1.02 | S. cerevisiae deletion strains, locus YLR058C, strain SHM2, stronger effect = lower value 1.01 | S. cerevisiae deletion strains, locus YLR102C, strain apc9, stronger effect = lower value 1.01 | S. cerevisiae deletion strains, locus YLR113W, strain HOG1, stronger effect = lower value 0.986 | S. cerevisiae deletion strains, locus YLR221C, strain rsa3, stronger effect = lower value 1.02 | S. cerevisiae deletion strains, locus YLR258W, strain gsy2, stronger effect = lower value 1.01 | S. cerevisiae deletion strains, locus YLR268W, strain sec22, stronger effect = lower value 1.01 | S. cerevisiae deletion strains, locus YLR320W, strain mms22, stronger effect = lower value 1.01 | S. cerevisiae deletion strains, locus YLR330W, strain CHS5, stronger effect = lower value 1.01 | S. cerevisiae deletion strains, locus YLR357W, strain rsc2, stronger effect = lower value 0.978 | S. cerevisiae deletion strains, locus YLR370C, strain arc18, stronger effect = lower value 1.01 | S. cerevisiae deletion strains, locus YLR371W, strain rom2, stronger effect = lower value 1.03 | S. cerevisiae deletion strains, locus YLR384C, strain iki3, stronger effect = lower value 1.01 | S. cerevisiae deletion strains, locus YLR418C, strain cdc73, stronger effect = lower value 0.925 | S. cerevisiae deletion strains, locus YML016C, strain PPZ1, stronger effect = lower value 1.02 | S. cerevisiae deletion strains, locus YML032C, strain rad52, stronger effect = lower value 1.04 | S. cerevisiae deletion strains, locus YML120C, strain ndi1, stronger effect = lower value 1.02 | S. cerevisiae deletion strains, locus YML124C, strain tub3, stronger effect = lower value 1.03 | S. cerevisiae deletion strains, locus YMR058W, strain fet3, stronger effect = lower value 1.02 | S. cerevisiae deletion strains, locus YMR078C, strain ctf18, stronger effect = lower value 1.01 | S. cerevisiae deletion strains, locus YMR125W, strain sto1, stronger effect = lower value 0.915 | S. cerevisiae deletion strains, locus YMR129W, stronger effect = lower value 1.01 | S. cerevisiae deletion strains, locus YMR205C, strain PFK2, stronger effect = lower value 0.978 | S. cerevisiae deletion strains, locus YMR223W, strain ubp8, stronger effect = lower value 1.04 | S. cerevisiae deletion strains, locus YMR263W, strain SAP30, stronger effect = lower value 0.99 | S. cerevisiae deletion strains, locus YNL067W, strain RPL9B, stronger effect = lower value 0.97 | S. cerevisiae deletion strains, locus YNL071W, strain lat1, stronger effect = lower value 1.03 | S. cerevisiae deletion strains, locus YNL128W, strain TEP1, stronger effect = lower value 0.948 | S. cerevisiae deletion strains, locus YNL153C, strain GIM3, stronger effect = lower value 0.97 | S. cerevisiae deletion strains, locus YNL175C, strain NOP13, stronger effect = lower value 0.963 | S. cerevisiae deletion strains, locus YNL183C, strain NPR1, stronger effect = lower value 0.955 | S. cerevisiae deletion strains, locus YNL197C, strain WHI3, stronger effect = lower value 0.955 | S. cerevisiae deletion strains, locus YNL209W, strain ssb2, stronger effect = lower value 1.01 | S. cerevisiae deletion strains, locus YNL224C, strain SQS1, stronger effect = lower value 0.966 | S. cerevisiae deletion strains, locus YNL233W, strain BNI4, stronger effect = lower value 0.986 | S. cerevisiae deletion strains, locus YNL248C, strain rpa49, stronger effect = lower value 1.02 | S. cerevisiae deletion strains, locus YNL250W, strain rad50, stronger effect = lower value 1.01 | S. cerevisiae deletion strains, locus YNL271C, strain bni1, stronger effect = lower value 1.01 | S. cerevisiae deletion strains, locus YNL298W, strain CLA4, stronger effect = lower value 0.987 | S. cerevisiae deletion strains, locus YNL307C, strain MCK1, stronger effect = lower value 1.04 | S. cerevisiae deletion strains, locus YNL322C, strain KRE1 (second series), stronger effect = lower value 1.01 | S. cerevisiae deletion strains, locus YNL322C, strain KRE1, stronger effect = lower value 1.03 and 1 | S. cerevisiae deletion strains, locus YNR049C, strain mso1, stronger effect = lower value 1.02 | S. cerevisiae deletion strains, locus YNR052C, strain pop2, stronger effect = lower value 1.04 | S. cerevisiae deletion strains, locus YOL006C, strain TOP1, stronger effect = lower value 0.83 | S. cerevisiae deletion strains, locus YOL012C, strain htz1 1.73 | S. cerevisiae deletion strains, locus YOL147C, strain pex11, stronger effect = lower value 1.02 | S. cerevisiae deletion strains, locus YOR001W, strain rrp6, stronger effect = lower value 1.03 | S. cerevisiae deletion strains, locus YOR061W, strain CKA2, stronger effect = lower value 0.967 | S. cerevisiae deletion strains, locus YOR069W, strain VPS5, stronger effect = lower value 1.02 | S. cerevisiae deletion strains, locus YOR070C, strain gyp1, stronger effect = lower value 1.01 | S. cerevisiae deletion strains, locus YOR080W, strain dia2, stronger effect = lower value 1 | S. cerevisiae deletion strains, locus YOR083W, strain WHI5 (second series), stronger effect = lower value 0.869 | S. cerevisiae deletion strains, locus YOR083W, strain WHI5, stronger effect = lower value 1.02 | S. cerevisiae deletion strains, locus YOR106W, strain vam3, stronger effect = lower value 0.975 | S. cerevisiae deletion strains, locus YOR136W, strain idh2, stronger effect = lower value 1.03 | S. cerevisiae deletion strains, locus YOR144C, strain elg1, stronger effect = lower value 1.02 | S. cerevisiae deletion strains, locus YOR184W, strain ser1, stronger effect = lower value 1.03 | S. cerevisiae deletion strains, locus YOR231W, strain MKK1, stronger effect = lower value 0.975 | S. cerevisiae deletion strains, locus YOR265W, strain rbl2, stronger effect = lower value 1.02 | S. cerevisiae deletion strains, locus YOR270C, strain vph1, stronger effect = lower value 0.895 | S. cerevisiae deletion strains, locus YOR290C, strain snf2, stronger effect = lower value 0.995 | S. cerevisiae deletion strains, locus YOR316C, strain cot1, stronger effect = lower value 1.01 | S. cerevisiae deletion strains, locus YPL051W, strain arl3, stronger effect = lower value 1.02 | S. cerevisiae deletion strains, locus YPL055C, strain LGE1, stronger effect = lower value 0.949 | S. cerevisiae deletion strains, locus YPL078C, strain atp4, stronger effect = lower value 1.02 | S. cerevisiae deletion strains, locus YPL106C, strain sse1, stronger effect = lower value 0.944 | S. cerevisiae deletion strains, locus YPL240C, strain hsp82, stronger effect = lower value 1.02 | S. cerevisiae deletion strains, locus YPL241C, strain CIN2, stronger effect = lower value 1.01 and 0.975 | S. cerevisiae deletion strains, locus YPL256C, strain CLN2, stronger effect = lower value 1.02 | S. cerevisiae deletion strains, locus YPR119W, strain clb2, stronger effect = lower value 1.02 | S. cerevisiae deletion strains, locus YPR141C, strain kar3, stronger effect = lower value 1 | S. cerevisiae deletion strains, locus YPR163C, strain tif3, stronger effect = lower value 1.02 | S. cerevisiae deletion strains, locus YPR167C, strain met16, stronger effect = lower value 1.02 | S. cerevisiae deletion strains, strain wtn01, stronger effect = lower value 1.02 | S. cerevisiae strains, strain wild type, stronger effect = lower value 1

Reference: PubChem BioAssay AID1159580 (chemical genetic matrix, 2015)
